The values that follow come from PubChem BioAssay (NCATS).

Several values for one entry are separate records, joined by “and”; a condition that tells them apart may be missing. Identical values can stand only once. Results filed as inconclusive are left out. Activity calls are given as the source filed them. Unless noted, the call rests on the fitted dose curve; in most records, active means well fitted curve in the direction sought with a large enough effect; inconclusive means small, poorly fitted or top-dose-only effect, or another doubt; inactive means no such curve, though single readings can be large; an effect the other way counts as inactive or inconclusive.

The target in test [1] is Nuclear receptor subfamily 1 group I member 2 (Homo sapiens) (UniProt O75469). As to the kind of experiment: Dual reporter qHTS for antagonist of Pregnane X Receptor (hPXR) against the NCATS DSHEA and TCM libraries: Luminescence Readout (AID 1920060).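 Further: HepG2 cells carrying hPXR luciferase reporter stimulated with rifampicin at 2 µM; 0% is about no effect.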 In outline: (§1)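 In antagonist mode, 2 uM rifampicin was added to hPXR-Luc HepG2 cells alongside test substances, incubated 24 h at 37 C; luminescence gave reporter activity, and CellTiter-Fluor fluorescence (405/540 nm) gave viability.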

A short description of test [2]: Dual reporter qHTS for antagonist of Pregnane X Receptor (hPXR) against the NCATS DSHEA and TCM libraries: Fluorescence Readout (AID 1920061). Further: 0% is about no effect. In outline:
as §1

The nature of test [3]: qHTS profiling for inhibitors of Plasmodium falciparum proliferation (AID 504749). Further: nearly all actives have a fitted effect of over 60% in size. Further: potency means the concentration at half of the fitted maximal effect.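 On activity, negative = inhibition: 0% = DMSO vehicle and full inhibition = artemisinin control.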 Conditions: P. falciparum in erythrocytes, SYBR Green DNA, 72 h. In outline:
(§2)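 SYBR Green fluorescence of parasite DNA, read after lysis and overnight dark incubation, measured growth over 72 h in erythrocyte culture at 0.3% parasitemia and 2.5% hematocrit. Data normalised to DMSO and 0.29 uM artemisinin, with plate-drift correction.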

A further test deals with 3D7. Described as above. Conditions: P. falciparum in erythrocytes, SYBR Green DNA, 72 h; series mostly up to 28.7 µM. In outline: as §2
Another test has as its system 7G8. The test is described as above. Conditions: P. falciparum in erythrocytes, SYBR Green DNA, 72 h; series mostly up to 28.7 µM. In outline: as §2
Another test has as its system AA1029. The test is described as above. Conditions: P. falciparum in erythrocytes, SYBR Green DNA, 72 h; series mostly up to 28.7 µM. In outline:
as §2

The subject of a further test is AS120. Described as above. Conditions: P. falciparum in erythrocytes, SYBR Green DNA, 72 h; series mostly up to 28.7 µM. In outline:
as §2

For a further test, the system named is ATS189. Described as above. The following applies: P. falciparum in erythrocytes, SYBR Green DNA, 72 h; series mostly up to 28.7 µM. In outline: as §2
The test system of a further test is ATS95. The description is as above. The following applies: P. falciparum in erythrocytes, SYBR Green DNA, 72 h; series mostly up to 28.7 µM. In outline:
as §2

The test system of another test is C2A. The description is as above. The following applies: P. falciparum in erythrocytes, SYBR Green DNA, 72 h; series mostly up to 28.7 µM. In outline: as §2
For another test, the system named is CP185. Described as above. The following applies: P. falciparum in erythrocytes, SYBR Green DNA, 72 h; series mostly up to 28.7 µM. In outline:
as §2

The next test relates to CP191. Described as above. Conditions: P. falciparum in erythrocytes, SYBR Green DNA, 72 h; series mostly up to 28.7 µM. In outline:
as §2

For another test, the system named is CP192. The test is described as above. The following applies: P. falciparum in erythrocytes, SYBR Green DNA, 72 h; series mostly up to 28.7 µM. In outline:
as §2

In the next test the test system is CP194. Described as above. The following applies: P. falciparum in erythrocytes, SYBR Green DNA, 72 h; series mostly up to 28.7 µM. In outline: as §2
A further test deals with CP201. The description is as above. Conditions: P. falciparum in erythrocytes, SYBR Green DNA, 72 h; series mostly up to 28.7 µM. In outline: as §2
The test system of the next test is CP203. Described as above. Conditions: P. falciparum in erythrocytes, SYBR Green DNA, 72 h; series mostly up to 28.7 µM. In outline:
as §2

A further test relates to CP211. Described as above. The following applies: P. falciparum in erythrocytes, SYBR Green DNA, 72 h; series mostly up to 28.7 µM. In outline:
as §2

Another test has as its system CP215. Described as above. The following applies: P. falciparum in erythrocytes, SYBR Green DNA, 72 h; series mostly up to 28.7 µM. In outline: as §2
The next test relates to CP217. Described as above. Conditions: P. falciparum in erythrocytes, SYBR Green DNA, 72 h; series mostly up to 28.7 µM. In outline:
as §2

Test [4] in a line: qHTS drug screen for cell cycle checkpoint inhibitors in PARPi-resistant BRCA-mutant ovarian cancer cell lines. (AID 1963452; calls by dose curve). Conditions: PEO1/OlaR viability, CellTiter-Glo luminescence, 96 h, stronger effect = lower value. In outline:
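PEO1, PEO4 and PEO1/OlaR ovarian cancer cells, 600 per well, exposed 96 h at 37C to a dilution series. Viability read by CellTiter-Glo luminescence, normalized to DMSO and empty wells; activity summarized as Z-AUC.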

[5] abbreviates: at 28.7 µM (top of the series), parasite line A.
Setting [6] is: at 28.7 µM (top of the series), parasite line B.
[7] abbreviates: measured here: PEO1 parental Z-AUC.

Nuclear receptor subfamily 1 group I member 2 (Homo sapiens), sequence (O75469 whole entry, looked up): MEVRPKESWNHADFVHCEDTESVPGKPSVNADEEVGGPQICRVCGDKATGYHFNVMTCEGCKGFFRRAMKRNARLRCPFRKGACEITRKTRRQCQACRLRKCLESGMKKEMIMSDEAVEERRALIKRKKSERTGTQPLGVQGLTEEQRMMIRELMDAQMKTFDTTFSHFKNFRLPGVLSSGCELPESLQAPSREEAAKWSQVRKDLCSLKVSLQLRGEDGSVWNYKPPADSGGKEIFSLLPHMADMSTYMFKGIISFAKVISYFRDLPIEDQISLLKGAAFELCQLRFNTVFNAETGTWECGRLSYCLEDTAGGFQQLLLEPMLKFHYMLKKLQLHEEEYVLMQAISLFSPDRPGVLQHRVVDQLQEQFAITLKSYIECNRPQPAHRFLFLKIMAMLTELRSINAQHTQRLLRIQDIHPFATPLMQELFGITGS

With `CC12CCC(CC1)C(C)(C)O2`, the outcome in [1] and in test [2] was inactive. Also, the figures for the activity, negative = inhibition in [3] (setting [5]) and in [3] (setting [6]) were 9.21% (inactive) and -14.4% (inactive), respectively. The Potency entry in the test with 3D7, in the test on 7G8, in the test with AA1029, with AS120, in the test on ATS189 and in the test on ATS95 was “inactive” in each case. The Potency result in the test on C2A, with CP185, with CP191, in the test on CP192, in the test on CP194 and in the test with CP201 was “inactive” in each case. Further, the Potency result in the test with CP203, with CP211, in the test on CP215 and in the test on CP217 was “inactive” each time.
For `O=c1cc(CO)occ1O`, the results for the activity, negative = inhibition in test [3] (setting [5]) and in test [3] (setting [6]) were 1.47% (inactive) and -0.837% (inactive), respectively. In addition, the Potency entry with 3D7, in the test on 7G8, with AA1029, with AS120, in the test on ATS189 and with ATS95 was “inactive” in each case. Moreover, the Potency result in the test on C2A, with CP185, in the test with CP191, in the test on CP192, with CP194 and in the test on CP201 was “inactive” each time. For the same molecule, the Potency entry in the test on CP203, with CP211, with CP215 and in the test on CP217 was “inactive” in each case.
On to `NC(=O)c1ncn([C@@H]2O[C@H](CO)[C@@H](O)[C@H]2O)c1N`, for which the Z-AUC in test [4] is -0.269 (inactive); in [4] (setting [7]) it was -0.745; in test [4] (measured here: PEO4 Z-AUC) it was -0.555.
For `NC(=O)c1ncn([C@@H]2O[C@H](CO)[C@@H](O)[C@H]2O)n1`, in that order: -0.199 (inactive), -0.186 and -0.149.
As to `CCCCC(CC)COC(=O)c1ccccc1O` (configuration not stated), the activity, negative = inhibition in [3] (setting [5]) was 5.45% (inactive); in test [3] (setting [6]) it was -0.719% (inactive). Moreover, the Potency entry in the test on 3D7, with 7G8, with AA1029, with AS120, in the test with ATS189 and in the test with ATS95 was “inactive” each time. In addition, the Potency entry in the test with C2A, in the test on CP185, in the test with CP191, with CP192, in the test with CP194 and in the test on CP201 was “inactive” in each case. Besides, the Potency result in the test with CP203, in the test with CP211, in the test on CP215 and with CP217 was “inactive” throughout.
As to `CCCCN(CCCC)CC(O)c1cc(Cl)cc2c1-c1ccc(Cl)cc1/C2=C/c1ccc(Cl)cc1` (configuration not stated), the figures for the Z-AUC in test [4], in [4] (setting [7]) and in test [4] (measured here: PEO4 Z-AUC) were -0.171 (inactive), -0.362 and -0.228, respectively. The Potency in [3] (parasite line A) is 25.1 nM (active); in test [3] (parasite line B), 7.1 nM (active); in the test on 3D7, 15.8 nM (active); with 7G8, 2.8 nM (active); in the test with AA1029, 14.1 nM (active); with AS120, 10 nM (active). In addition, the Potency in the test with ATS189 was 12.6 nM (active); with ATS95, 12.6 nM (active); with C2A, 44.7 nM (active); in the test on CP185, 31.6 nM (active); in the test on CP191, 28.2 nM (active); in the test with CP192 it was 47.8 nM (active). Moreover, the Potency is 47.8 nM (active) in the test on CP194; 151 nM (active) in the test with CP201; 19 nM (active) with CP203; 53.6 nM (active) with CP211; 42.6 nM (active) in the test with CP215; 35.5 nM (active) in the test with CP217.
With `O=C1Nc2ccc(Cl)cc2[C@@](C#CC2CC2)(C(F)(F)F)O1`, the Z-AUC in test [4] was -0.995 (inactive) and -0.662 (inactive); in [4] (setting [7]), -0.432 and 0.539; in test [4] (measured here: PEO4 Z-AUC) it was -0.62 and -0.612.
`OC[C@H]1O[C@@H](O[C@@H]2[C@@H](CO)O[C@](O)(CO)[C@H]2O)[C@H](O)[C@@H](O)[C@H]1O`: the Z-AUC in [4] was -0.433 (inactive); in test [4] (setting [7]) it was -0.31; in [4] (measured here: PEO4 Z-AUC), -0.255.
For the molecule `Nc1ccc(S(=O)(=O)NC(=O)c2ccccc2)cc1`, the activity, negative = inhibition in test [3] (at 12.8 µM (top of the series), parasite line A) is 10.4% (inactive); in [3] (at 12.8 µM (top of the series), parasite line B), 13.1% (inactive). The Potency result with 3D7, with 7G8, in the test with AA1029, with AS120, in the test with ATS189 and in the test on ATS95 was “inactive” each time. The Potency result in the test with C2A, in the test with CP185, in the test with CP191, in the test on CP192, in the test on CP194 and in the test with CP201 was “inactive” throughout. The Potency entry in the test with CP203, in the test on CP211, in the test on CP215 and in the test with CP217 was “inactive” each time.
